Measured values reported in PubChem BioAssay (EPA / NIEHS).
Where “and” joins values, the source holds several entries; their conditions need not be identical. Equal values may be shown once. Results filed as inconclusive are left out. More than one record can exist for a structure, and the calls need not agree. Calls of active or inactive are those of the source. Rule for the calls: active = hit-call score of the fitted dose curve at least 0.9, where 1 is the maximum; inconclusive = response in the unintended direction; inactive = score below 0.9.

Key:
[1] = LTEA_HepaRG_LDH_cytotoxicity: Cytotoxicity Assessment in the Life Technologies and Expression Analysis (LTEA) Assay (AID 2283563)
Method: LTEA_HepaRG is a cell based, multiplexed-readout assay that uses HepaRG, a human liver cell line, with measurements taken at 48 hours after chemical dosing on a 96-well plate.LTEA_HepaRG_LDH_cytotoxicity is one of 102 assay component(s) measured in the LTEA HepaRG cell culture assay. It is a marker of cell viability / cytotoxicity.Data from the assay component LTEA_HepaRG_LDH_cytotoxicity was analyzed into 1 endpoint. This assay endpoint, LTEA_HepaRG_LDH_cytotoxicity, was analyzed in the positive fitting direction relative to DMSO as the negative control and baseline of activity. Using a type of inducible reporter, measures of mRNA induction for loss-of-signal activity can be used to understand cell death. To generalize the intended target to other relatable targets, this assay endpoint is annotated to the cell cycle intended target family, where the subfamily is proliferation.
A total of 1060 chemcials from the ToxCast library were tested in eight-point concentration-response experiments. Cell culture and cytotoxicity assays were conducted at Thermo Fisher Scientific's Custom Services facility (Madison, WI). […] Fluidigm's 96.96 Dynamic ArrayTM (Fluidigm, Amsterdam, the Netherlands) technology was used for gene expression analyses by quantitative reverse transcription polymerase chain reaction (qRT-PCR, performed by Quintiles/Expression Analysis, Durham, NC)89. […]

[2] = TOX21_p53_BLA_p2_viability: Viability Assessment in the Tox21 HCT-116 p53 Agonism Beta-lactamase Assay, Phase 2 (AID 2283591);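 note: actives lower the ATP signal meaning cytotoxicity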
Procedure, shortened: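 HCT-116 p53-bla cells (4000/well) rested 5 h at 37C, then received compounds in DMSO (217-fold dilution) for 16 h at 37C, 5% CO2. After the CCF4 read, CellTiter-Glo was added; ATP luminescence was read after 30 min at room temperature.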

[3] = target: Cellular tumor antigen p53 (Homo sapiens) (UniProt P04637); test: TOX21_p53_BLA_p2_ratio: Tox21 HCT-116 p53 Agonism Beta-lactamase Assay, Ratio, Phase 2 (AID 2283592)
Chain of Cellular tumor antigen p53 (Homo sapiens) (P04637 whole entry, looked up): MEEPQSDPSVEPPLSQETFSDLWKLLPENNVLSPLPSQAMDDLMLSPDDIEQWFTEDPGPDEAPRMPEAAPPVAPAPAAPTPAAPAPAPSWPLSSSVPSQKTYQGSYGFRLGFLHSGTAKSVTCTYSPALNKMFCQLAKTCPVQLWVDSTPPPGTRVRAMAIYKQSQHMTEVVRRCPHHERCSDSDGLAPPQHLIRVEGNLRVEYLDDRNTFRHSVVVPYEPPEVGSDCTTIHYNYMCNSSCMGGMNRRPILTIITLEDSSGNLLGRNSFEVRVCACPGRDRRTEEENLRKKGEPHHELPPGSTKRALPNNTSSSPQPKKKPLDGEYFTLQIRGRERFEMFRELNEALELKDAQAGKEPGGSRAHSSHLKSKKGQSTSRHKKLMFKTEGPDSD
Procedure, shortened: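 First, HCT116 reporter cells settle for 5 h at 37C. Next, DMSO compound solutions are pinned in (217-fold dilution) and left 16 h. Finally, CCF4-AM substrate is loaded 2 h at room temperature and the 460/530 nm ratio read.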

[4] = TOX21_p53_BLA_p3_viability: Viability Assessment in the Tox21 HCT-116 p53 Agonism Beta-lactamase Assay, Phase 3 (AID 2283593);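 note: cells exposed to compound for 16 h before reading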
Procedure, shortened: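 HCT-116 cells (4000/well) rested 5 h at 37C, then got DMSO compounds by pin tool (217-fold dilution) for 16 h at 37C, 5% CO2. After the bla read, CellTiter-Glo was added and luminescence read at 30 min, room temperature.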

[5] = TOX21_p53_BLA_p4_viability: Viability Assessment in the Tox21 HCT-116 p53 Agonism Beta-lactamase Assay, Phase 4 (AID 2283597);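 note: hits lower the luminescence signal meaning cytotoxicity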
Procedure, shortened: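 4000 HCT116 cells per well; 5 h attachment; compounds from DMSO, 217-fold dilution; 16 h at 37C. Then CCF4-AM, 2 h RT, followed by CellTiter-Glo, 30 min RT, luminescence. Decrease = cytotoxicity.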

[6] = target: Cellular tumor antigen p53 (Homo sapiens) (UniProt P04637); test: TOX21_p53_BLA_p5_ratio: Tox21 HCT-116 p53 Agonism Beta-lactamase Assay, Ratio, Phase 5 (AID 2283599)
Procedure, shortened: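 HCT-116 cells carrying a p53-inducible beta-lactamase reporter were seeded at 4000 cells/well and dosed after 5 h with compound in DMSO (217-fold dilution). After 16 h at 37C, CCF4-AM substrate was added for 2 h, and the 460/530 nm emission ratio was scored as gain-of-signal versus DMSO.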

[7] = TOX21_p53_BLA_p5_viability: Viability Assessment in the Tox21 HCT-116 p53 Agonism Beta-lactamase Assay, Phase 5 (AID 2283600)
Procedure, shortened: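 Decreased CellTiter-Glo luminescence denotes lost viability. Exposure: 16 h at 37C, 5% CO2, with compounds from DMSO stocks diluted 217-fold in wells of 4000 cells.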

[8] = target: Cellular tumor antigen p53 (Homo sapiens) (UniProt P04637); test: TOX21_p53_BLA_p4_ratio: Tox21 HCT-116 p53 Agonism Beta-lactamase Assay, Ratio, Phase 4 (AID 2283601)
Procedure, shortened: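 HCT116 cells carrying an inducible beta-lactamase reporter were plated at 4000 cells/well, rested 5 h, then exposed to compounds in DMSO (217-fold dilution) for 16 h at 37C. CCF4-AM substrate was loaded 2 h at room temperature; 460/530 nm emission ratio scored gain-of-signal versus DMSO.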

[9] = ATG_XTT_Cytotoxicity: Cytotoxicity Assessment in the Attagene TRANS-FACTORIAL HepG2 Assay (AID 2283584);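 for AC50: XTT signal for cell number as viability in transfected HepG2 cells; cells exposed to compound for 24 h before reading; active means loss of viability signal versus DMSO baseline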
Procedure, shortened: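 HepG2 cells transiently transfected with GAL4-UAS multiple reporter units, dosed 24 h; cytotoxicity read by XTT as loss of signal versus DMSO baseline.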

[10] = target: Cellular tumor antigen p53 (Homo sapiens) (UniProt P04637); test: TOX21_p53_BLA_p3_ratio: Tox21 HCT-116 p53 Agonism Beta-lactamase Assay, Ratio, Phase 3 (AID 2283596)
Procedure, shortened: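 Cells were seeded at 4000/well, rested 5 h at 37C, then dosed with DMSO compound solutions (217-fold dilution) for 16 h. CCF4-AM substrate was loaded for 2 h at room temperature, and the 460/530 nm emission ratio was fitted for gain of signal versus DMSO.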

## CS(=O)(=O)OCCCCOS(C)(=O)=O
[1]
  outcome: inactive
[2]
  outcome: inactive
[3]
  outcome: inactive
[4]
  AC50: 2.31e-05 µM (active)
  outcome: inactive
[5]
  outcome: inactive
[6]
  outcome: inactive
[7]
  outcome: inactive
[8]
  outcome: inactive

## C=C(C)C(=O)OCC(CC)(COC(=O)C(=C)C)COC(=O)C(=C)C
[9]
  outcome: inactive
[2]
  outcome: inactive
[3]
  outcome: inactive
[4]
  outcome: inactive
[10]
  outcome: inactive
[5]
  outcome: inactive
[6]
  outcome: inactive

## COCCOC(=O)c1ccccc1C(=O)OCCOC
[9]
  outcome: inactive
[2]
  outcome: inactive
[3]
  outcome: inactive
[4]
  outcome: inactive
[10]
  outcome: inactive
[5]
  outcome: inactive
[6]
  outcome: inactive
[7]
  outcome: inactive
[8]
  outcome: inactive

## CCCCCCCCCC(C)C=O (stereo unspecified)
[9]
  outcome: inactive
[2]
  outcome: inactive
[3]
  outcome: inactive
[4]
  outcome: inactive
[10]
  outcome: inactive
[5]
  outcome: inactive
[6]
  outcome: inactive
[7]
  outcome: inactive
[8]
  outcome: inactive

## CCCCCc1ccco1
[9]
  outcome: inactive
[2]
  outcome: inactive
[3]
  outcome: inactive
[4]
  AC50: 58 µM (active)
[10]
  outcome: inactive
[5]
  outcome: inactive
[6]
  outcome: inactive
[7]
  outcome: inactive
[8]
  outcome: inactive

## O=[N+]([O-])c1ccc(O)cc1C(F)(F)F
[9]
  outcome: inactive
[2]
  outcome: inactive
[3]
  AC50: 28.2 µM (active)
[4]
  outcome: inactive
[10]
  AC50: 42 µM (active)
[5]
  outcome: inactive
[6]
  AC50: 30.7 µM (active)
[7]
  outcome: inactive
[8]
  AC50: 45.6 µM (active)

## CSc1c(Cl)c(Cl)c(Cl)c(Cl)c1Cl
[9]
  outcome: inactive
[2]
  outcome: inactive
[3]
  outcome: inactive
[4]
  AC50: 45.9 µM (active)
[10]
  outcome: inactive
[5]
  outcome: inactive
[6]
  outcome: inactive
[7]
  outcome: inactive
[8]
  outcome: inactive

## CCOC(=O)CN
[9]
  outcome: inactive

## CCOC(=O)CC(C)O (stereo unspecified)
[9]
  outcome: inactive

## CC(C)=CCCC(C)CC(=O)O (stereo unspecified)
[9]
  outcome: inactive

## COC(=O)C=C(C)CCC=C(C)C
[9]
  outcome: inactive
[2]
  outcome: inactive
[3]
  outcome: inactive
[4]
  outcome: inactive
[10]
  outcome: inactive
[5]
  outcome: inactive
[6]
  outcome: inactive

## CCCC(O)C(O)CO (stereo unspecified)
[9]
  outcome: inactive

## COc1cc(C(C)C)ccc1C
[9]
  outcome: inactive

## N[C@@H](Cc1cc(I)c(Oc2cc(I)c(O)c(I)c2)c(I)c1)C(=O)O
[9]
  outcome: inactive
[2]
  outcome: inactive
[3]
  AC50: 43.6 µM (active)
  outcome: inactive
[4]
  outcome: inactive
[10]
  outcome: inactive
[5]
  AC50: 37 µM (active)
  outcome: inactive
[6]
  AC50: 39.3 µM (active)
[7]
  outcome: inactive
[8]
  AC50: 39.8 µM (active)
  outcome: inactive

## CN(C)CCOc1ccc(/C(=C(/CCCl)c2ccccc2)c2ccccc2)cc1
[9]
  AC50: 24.6 µM (active)
[2]
  AC50: 58.1 µM (active)
  outcome: inactive
[3]
  AC50: 74.9 µM (active)
  outcome: inactive
[4]
  AC50: 66.3 µM (active)
  outcome: inactive
[10]
  outcome: inactive
[5]
  AC50: 49.8 µM (active) and 37 µM (active)
[6]
  AC50: 74 µM (active)
  outcome: inactive
[7]
  AC50: 59.8 µM (active)
  outcome: inactive
[8]
  AC50: 72.9 µM (active) and 39 µM (active)

## NCCNc1cccc2ccccc12
[9]
  outcome: inactive
[2]
  outcome: inactive
[3]
  outcome: inactive
[4]
  outcome: inactive
[10]
  outcome: inactive
[5]
  outcome: inactive
[6]
  outcome: inactive
[7]
  outcome: inactive
[8]
  outcome: inactive

## Oc1c(Cl)cc(Cl)c(Cl)c1Cc1c(O)c(Cl)cc(Cl)c1Cl
[9]
  outcome: inactive
[2]
  AC50: 9.14 µM (active) and 38.7 µM (active)
  outcome: inactive
[3]
  AC50: 10.3 µM (active) and 583 nM (active) and 984 nM (active)
[4]
  AC50: 39.9 µM (active) and 568 nM (active)
  outcome: inactive
[10]
  AC50: 19.5 µM (active) and 446 nM (active) and 1.07 µM (active)
[5]
  AC50: 36.9 µM (active) and 49.3 µM (active) and 1.62 µM (active)
[6]
  AC50: 13.8 µM (active) and 26.4 µM (active) and 18.6 µM (active)
[7]
  outcome: inactive
[8]
  AC50: 42.2 µM (active) and 43.5 µM (active) and 6.65 µM (active)

## Cc1[nH]c(=O)c(C#N)cc1-c1ccncc1
[9]
  outcome: inactive
[2]
  outcome: inactive
[3]
  outcome: inactive
[4]
  outcome: inactive
[10]
  outcome: inactive
[5]
  outcome: inactive
[6]
  outcome: inactive
[7]
  outcome: inactive
[8]
  outcome: inactive

## O=C1c2ccccc2C(=O)c2c(O)ccc(O)c21
[9]
  outcome: inactive
[2]
  outcome: inactive
[3]
  outcome: inactive
[4]
  outcome: inactive
[10]
  outcome: inactive
[5]
  outcome: inactive
[6]
  outcome: inactive
[7]
  outcome: inactive
[8]
  outcome: inactive

## Clc1cc(Cl)c(-c2c(Cl)c(Cl)cc(Cl)c2Cl)cc1Cl
[9]
  outcome: inactive

## C=Cc1ccc(C)cc1
[9]
  outcome: inactive
[2]
  outcome: inactive
[3]
  outcome: inactive
[4]
  outcome: inactive
[10]
  outcome: inactive
[5]
  outcome: inactive
[6]
  outcome: inactive
[7]
  outcome: inactive
[8]
  outcome: inactive

## C/C=C(\C)C(=O)OCCc1ccccc1
[9]
  outcome: inactive
[2]
  outcome: inactive
[3]
  outcome: inactive
[4]
  outcome: inactive
[10]
  outcome: inactive
[5]
  outcome: inactive

## CC(C)(C)C1=CC(=O)C(C(C)(C)C)=CC1=O
[9]
  outcome: inactive

## NCc1ccco1
[9]
  outcome: inactive

## O=C(O)CCCCCCCCC(=O)O
[9]
  outcome: inactive
[2]
  outcome: inactive
[3]
  outcome: inactive
[4]
  outcome: inactive
[10]
  outcome: inactive
[5]
  outcome: inactive
[6]
  outcome: inactive
[7]
  outcome: inactive
[8]
  outcome: inactive

## CC(=O)Nc1ccc(C(=O)CCl)cc1
[9]
  outcome: inactive
[2]
  outcome: inactive
[3]
  AC50: 76.7 µM (active)
  outcome: inactive
[4]
  outcome: inactive
[10]
  AC50: 29.9 µM (active)
  outcome: inactive
[6]
  AC50: 20.9 µM (active)
  outcome: inactive
[7]
  outcome: inactive
[8]
  AC50: 79.4 µM (active)
  outcome: inactive
